From PubChem BioAssay (NCATS) come the findings set out here.

Several values for one entry are separate records, joined by “and”; a condition that tells them apart may be missing. Equal entries are not always repeated. Results filed as inconclusive are left out. Activity calls are given as the source filed them. Unless noted, calls follow the shape of the dose curve; as a rule, active = well fitted curve in the direction sought with a large enough effect; inconclusive = small, poorly fitted or top-dose-only effect, or another doubt; inactive = no such curve, though single readings can be large; an effect the other way counts as inactive or inconclusive.

The target in assay [1] is Mitogen-activated protein kinase 10 (Mus musculus) (UniProt Q61831). Briefly: JNK3 AlphaScreen Assay (AID 530; active = well fitted curve in either direction with a large enough effect, not every such curve was filed as active;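 also: kinase came from lysate of stimulated human HepG2 cells; signal reports phosphorylation of biotinylated GST-cJun 1-79 at Ser73 with 10 µM ATP; % is scaled to controls: 0 for no effect and ±100 for the full control effect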). In short, it runs like this: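 Biotinylated GST-cJun(1-79) served as substrate for JNK3 in HepG2 lysates stimulated with IL-1beta and TNF-alpha. ATP was 10 uM final, pH 7.6. Ser73 phosphorylation was quantified by AlphaScreen (680 nm excitation).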
Assay [2] can be described thus: Cell Viability - N2a (AID 540).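 Also: cells exposed to compound for 40 h at 37 °C; plate controls were DMSO alone for no effect and tamoxifen control for full effect; nearly all actives have a fitted effect of over 45% in size.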 The note with it: N2a mouse neuroblastoma cell viability; activity change, negative = cytotoxicity: at 92.2 µM (top of the series). The gist of the method: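 N2a mouse neuroblastoma, 1500 cells/well, 5 hr settle; compound 40 hr, 37 °C; CellTiter-Glo 20 min RT; luminescence; Hill-fit AC50.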
Assay [3] in a line: Cell Viability - Renal Proximal Tubule (AID 545).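 Also: cells exposed to compound for 40 hours; 0% = DMSO only and -100% = 100 µM tamoxifen; nearly all actives have a fitted effect of over 40% in size.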 The gist of the method:
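Viability taken as intracellular ATP (CellTiter-Glo luminescence) after 40 hr, 37 °C compound treatment of primary proximal tubule cells from rat kidney, 1000 cells/well; Hill-equation fits of qHTS concentration-response data gave AC50.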

Assay [4] in a line: Cell Viability - Mesenchymal (AID 546).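 Also: cells exposed to compound for 40 hours before reading; 0% = DMSO only and -100% = 100 µM tamoxifen.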 In short, it runs like this: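 In this qHTS cytotoxicity format, glomerulus-derived human mesenchymal kidney cells received compound for 40 hr, then luciferase-based ATP quantitation. Concentration-response data were fitted with the Hill equation.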
Assay [5] in a line: Cellular Toxicity (caspase-3) Mesangial (AID 660).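 Also: combined caspase 3 and 7 activity read by Caspase-Glo luminescence; cells exposed to compound for 16 h before the caspase read.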 The gist of the method:
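Luminescent Caspase-Glo 3/7 readout (aminoluciferin substrate cleavage, 20 min RT) after 16 h compound exposure at 37 °C of normal human mesangial cells. Signal increase normalized between DMSO basal and 100 uM tamoxifen; Hill-equation AC50.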

Assay [6] can be described thus: Cellular Toxicity (caspase-3) Renal Proximal Tubule (AID 667).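 Also: cells exposed to compound for 16 hours at 37 °C before detection; 0% = DMSO basal and 100% = 10 µM staurosporine.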 The gist of the method: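 Caspase 3/7 activation measured by luminescent aminoluciferin release in primary rat proximal tubule cells after 16 hr compound exposure at 37 °C. AC50 from Hill-fitted concentration-response, scaled between DMSO and 10 uM staurosporine.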
Assay [7] deals with Cytochrome P450 3A4 (Homo sapiens) (UniProt P08684). Briefly: qHTS Assay for Inhibitors and Substrates of Cytochrome P450 3A4 (AID 884). Also: % is scaled to controls: 0 for no effect and ±100 for the full control effect; nearly all actives have a fitted effect of over 50% in size. The gist of the method: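 Luminescent readout of luciferin produced by CYP3A4 (20 nM) dealkylation of Luciferin-PPXE, 25 uM (its KM). NADPH-driven reaction ran 60 min at RT after 10 min compound preincubation; data scaled to 57 uM ketoconazole as 100% inhibition.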

The nature of assay [8]: MultiTox-Fluor Cytotoxicity Assay - LYMP1-001 - Live Cells (AID 947).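 Also: 0% = DMSO only and full inhibition = tetraoctylammonium bromide control.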
Assay [9] in a line: Cell Viability - LYMP2-005 (AID 967).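 Also: plate controls were DMSO only for no effect and 92 µM tetraoctylammonium bromide control for full effect.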 The gist of the method:
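LYMP2-005 human lymphoblastoid cells (2500/well) were treated with compounds for 24 h at 37 C. Intracellular ATP was then measured by CellTiter-Glo luminescence after 30 min at room temperature. AC50 values came from Hill-equation fits of qHTS concentration-response data.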

A short description of assay [10]: Cell Viability - LYMP2-016 (AID 984).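 Also: cells exposed to compound for 24 hours at 37 °C; % is scaled to controls: 0 for no effect and ±100 for the full control effect; nearly all actives have a fitted effect of over 55% in size.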 In short, it runs like this: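 Cytotoxicity was scored by luminescent ATP content (CellTiter-Glo) after 24 h compound exposure at 37 C of a human lymphoblastoid line at 2500 cells/well. Concentration-response data were fitted to the Hill equation for AC50.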
Assay [11] in a line: Cell Viability - LYMP2-024 (AID 988).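 Also: plate controls were DMSO only for no effect and 92 µM tetraoctylammonium bromide for full effect; nearly all actives have a fitted effect of over 60% in size.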 The gist of the method:
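ATP-based luminescence (CellTiter-Glo, 30 min RT) after 24 h compound exposure at 37 C of 2500 lymphoblastoid cells/well; decrease in ATP taken as cytotoxicity. qHTS concentration-response fitted to standard Hill equation for AC50.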

The target in assay [12] is Vitamin D3 receptor (Homo sapiens) (UniProt P11473). Briefly: qHTS assay for small molecule antagonists of vitamin D receptor signaling (AID 588541; calls by dose curve;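 also: receptor activated by calcitriol during compound treatment; % is scaled to controls: 0 for no effect and ±100 for the full control effect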). The gist of the method: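 VDR-UAS-bla HEK293T cells (2000/well, 2% charcoal-stripped FBS) were treated with titrated compounds plus 1-alpha,25-dihydroxyvitamin D3 (50 nM or 3 nM final) for 16 h at 37 C. CCF4 beta-lactamase fluorescence was read; Hill fits gave IC50.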

The nature of assay [13]: qHTS assay for small molecule antagonists of retinoid X receptor alpha signaling (AID 588546).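 Also: cells stimulated with 9-cis-retinoic acid as agonist; % is scaled to controls: 0 for no effect and ±100 for the full control effect.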 To be noted: HEK293T RXRa-UAS-bla, beta-lactamase ratio, antagonist mode; measured here: W530 green channel, cytotoxicity proxy. The gist of the method: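 Beta-lactamase reporter inhibition, read as CCF4 fluorescence ratio (ex 405, em 460/530 nm) after 2 h at RT. HEK293T UAS-bla cells, 2500/well, were stimulated with 9-cis-RA at 500 or 100 nM final alongside test compound for 18 h at 37 C.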

Assay [14] addresses Voltage-gated inwardly rectifying potassium channel KCNH2 (Homo sapiens) (UniProt Q12809). Description: qHTS Assay for Small Molecule Inhibitors of the Human hERG Channel Activity (AID 588834).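 Also: top concentration of the series differs between compounds; % is scaled to controls: 0 for no effect and ±100 for the full control effect; lower thallium flux fluorescence means stronger hERG block; nearly all actives have a fitted effect of over 50% in size.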 The gist of the method:
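hERG block measured as reduced thallium-dye (FluxOR) fluorescence after stimulation buffer addition, read over 2 min. Cells were hERG-BacMam-transduced U2OS exposed to compound ~10 min […]; concentration-response fitted with Hill equation for AC50.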

Assay [15] can be described thus: qHTS assay for small molecule disruptors of the mitochondrial membrane potential - 1 hr assay (AID 651754; calls by dose curve; also: % is scaled to controls: 0 for no effect and ±100 for the full control effect; nearly all actives have a fitted effect of over 35% in size). The gist of the method: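 Read-out: dye fluorescence at 490 nm ex/535 nm em (monomers) and 540 nm ex/590 nm em (aggregates) in HepG2 cells. Compound exposure 1 hr at 37C, followed by 30 min dye loading.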
Assay [16] can be described thus: qHTS assay for cell viability of HEK293 cells (AID 743288). Also: % is scaled to controls: 0 for no effect and ±100 for the full control effect; nearly all actives have a fitted effect of over 50% in size. The note with it: ATP luminescence (CellTiter-Glo), 18 h, stronger effect = lower value. In short, it runs like this: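 Readout is luciferase-coupled ATP content (CellTiter-Glo luminescence, 30 min room temperature) as a measure of metabolically competent cells. Parental HEK293 cells were plated 5 h or more before compound addition, then treated 18 h at 37 C.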

Assay [17] has as its target Nuclear receptor subfamily 1 group I member 2 (Rattus norvegicus) (UniProt Q9R1A7). Description: qHTS assay for small molecule activators of the rat pregnane X receptor (rPXR) signaling pathway (AID 651751; call rule not given here; also: 0% is about no effect). The note with it: rPXR reporter cells, luciferase (One-Glo), 24 h.
Assay [18] in a line: qHTS assay for small molecule activators of the human pregnane X receptor (PXR) signaling pathway (AID 720659; call rule not given here; also: 0% is about no effect).
Assay [19] is described as follows: Cell Viability - HUV-EC-C (AID 542).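 Also: cells exposed to compound for 40 hours; % is scaled to controls: 0 for no effect and ±100 for the full control effect; nearly all actives have a fitted effect of over 35% in size.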 In short, it runs like this:
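Luminescent ATP read-out (CellTiter-Glo, 20 min room temperature) after 40 hr compound treatment of HUV-EC-C cells at 37 °C. Concentration-response data fitted with the standard Hill equation to give AC50; tamoxifen and doxorubicin served as positive controls.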

Assay [20] can be described thus: Cell Viability - LYMP2-010 (AID 981).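 Also: cells exposed to compound for 24 hours at 37 °C; % is scaled to controls: 0 for no effect and ±100 for the full control effect; nearly all actives have a fitted effect of over 55% in size.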 The gist of the method:
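qHTS cytotoxicity, 1536-well: 2500 cells/well, 5 hr settle, 24 hr compound at 37 C, CellTiter-Glo 30 min RT, luminescence read. Decrease in ATP = toxicity; AC50 via standard Hill equation. Positive control tetraoctylammonium bromide.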

Chain of Nuclear receptor subfamily 1 group I member 2 (Rattus norvegicus) (Q9R1A7 whole entry, looked up): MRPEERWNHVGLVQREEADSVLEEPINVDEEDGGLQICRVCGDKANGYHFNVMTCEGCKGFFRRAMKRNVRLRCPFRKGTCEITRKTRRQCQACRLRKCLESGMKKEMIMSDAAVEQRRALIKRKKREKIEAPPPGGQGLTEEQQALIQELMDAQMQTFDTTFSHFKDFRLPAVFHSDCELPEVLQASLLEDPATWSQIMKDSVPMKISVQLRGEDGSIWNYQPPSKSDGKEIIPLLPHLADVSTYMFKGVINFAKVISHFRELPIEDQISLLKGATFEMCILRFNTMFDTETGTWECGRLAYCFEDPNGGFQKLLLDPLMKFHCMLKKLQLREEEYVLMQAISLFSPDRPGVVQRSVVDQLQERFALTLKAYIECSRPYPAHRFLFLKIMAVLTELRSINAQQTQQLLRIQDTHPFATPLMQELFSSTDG
Chain of Voltage-gated inwardly rectifying potassium channel KCNH2 (Homo sapiens) (Q12809 whole entry, looked up): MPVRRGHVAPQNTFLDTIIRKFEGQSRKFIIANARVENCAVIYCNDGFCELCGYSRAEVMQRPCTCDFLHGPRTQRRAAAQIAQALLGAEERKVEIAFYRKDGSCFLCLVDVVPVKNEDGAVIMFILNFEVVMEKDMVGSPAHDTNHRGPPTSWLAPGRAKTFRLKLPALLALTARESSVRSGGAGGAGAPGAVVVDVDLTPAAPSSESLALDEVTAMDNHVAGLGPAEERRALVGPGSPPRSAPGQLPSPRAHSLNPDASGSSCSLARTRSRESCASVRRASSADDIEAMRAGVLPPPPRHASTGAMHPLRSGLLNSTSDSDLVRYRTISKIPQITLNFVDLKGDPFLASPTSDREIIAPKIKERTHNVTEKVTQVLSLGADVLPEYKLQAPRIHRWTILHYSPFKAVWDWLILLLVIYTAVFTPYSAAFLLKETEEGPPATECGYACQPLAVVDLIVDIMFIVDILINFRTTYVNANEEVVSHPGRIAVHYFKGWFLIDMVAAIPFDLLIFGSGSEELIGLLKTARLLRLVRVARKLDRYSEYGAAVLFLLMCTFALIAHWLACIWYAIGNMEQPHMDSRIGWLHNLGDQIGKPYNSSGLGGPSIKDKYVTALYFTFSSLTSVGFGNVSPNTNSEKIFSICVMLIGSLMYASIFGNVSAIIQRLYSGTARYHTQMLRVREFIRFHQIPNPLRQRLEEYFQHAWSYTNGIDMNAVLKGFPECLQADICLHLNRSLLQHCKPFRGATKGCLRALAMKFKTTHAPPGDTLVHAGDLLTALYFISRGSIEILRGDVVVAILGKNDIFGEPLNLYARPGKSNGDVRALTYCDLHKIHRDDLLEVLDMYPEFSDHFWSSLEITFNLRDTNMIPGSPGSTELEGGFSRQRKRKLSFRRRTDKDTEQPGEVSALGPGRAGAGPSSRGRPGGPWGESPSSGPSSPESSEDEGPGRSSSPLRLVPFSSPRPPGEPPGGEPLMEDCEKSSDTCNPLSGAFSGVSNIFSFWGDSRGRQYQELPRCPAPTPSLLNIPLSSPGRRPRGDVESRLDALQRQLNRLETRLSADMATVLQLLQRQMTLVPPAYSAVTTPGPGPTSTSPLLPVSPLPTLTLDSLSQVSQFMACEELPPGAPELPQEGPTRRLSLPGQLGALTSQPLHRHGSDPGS
Chain of Vitamin D3 receptor (Homo sapiens) (P11473 whole entry, looked up): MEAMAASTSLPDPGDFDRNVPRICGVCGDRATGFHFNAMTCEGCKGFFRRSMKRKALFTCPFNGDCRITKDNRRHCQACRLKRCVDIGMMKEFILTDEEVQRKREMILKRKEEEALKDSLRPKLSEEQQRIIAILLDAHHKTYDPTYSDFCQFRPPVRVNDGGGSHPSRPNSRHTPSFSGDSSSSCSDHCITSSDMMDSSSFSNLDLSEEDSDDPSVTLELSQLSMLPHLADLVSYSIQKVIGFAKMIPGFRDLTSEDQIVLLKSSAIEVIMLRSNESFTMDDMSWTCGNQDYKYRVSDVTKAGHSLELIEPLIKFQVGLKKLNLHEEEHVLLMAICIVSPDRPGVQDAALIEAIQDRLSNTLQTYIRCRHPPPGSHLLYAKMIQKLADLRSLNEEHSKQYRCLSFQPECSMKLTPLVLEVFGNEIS
Chain of Cytochrome P450 3A4 (Homo sapiens) (P08684 whole entry, looked up): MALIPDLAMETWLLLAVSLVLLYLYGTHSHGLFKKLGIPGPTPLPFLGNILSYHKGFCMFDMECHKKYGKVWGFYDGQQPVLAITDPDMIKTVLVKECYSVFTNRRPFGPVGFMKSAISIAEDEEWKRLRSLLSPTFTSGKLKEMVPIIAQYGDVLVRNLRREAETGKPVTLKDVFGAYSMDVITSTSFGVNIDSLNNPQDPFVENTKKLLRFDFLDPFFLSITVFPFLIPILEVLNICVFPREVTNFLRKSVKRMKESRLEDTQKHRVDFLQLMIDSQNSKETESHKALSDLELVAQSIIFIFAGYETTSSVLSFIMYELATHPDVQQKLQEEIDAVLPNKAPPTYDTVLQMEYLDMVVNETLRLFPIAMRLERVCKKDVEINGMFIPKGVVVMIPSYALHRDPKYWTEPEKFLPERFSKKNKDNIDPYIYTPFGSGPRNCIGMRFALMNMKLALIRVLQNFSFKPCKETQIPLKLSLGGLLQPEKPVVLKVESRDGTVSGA

Consider `ClC(Cl)c1ccccc1`, for which the Potency result in [1], in assay [2], in assay [4], in [7], in assay [9] and in assay [10] was “inactive” throughout. The Potency result in assay [11], in assay [14] and in assay [15] was “inactive” throughout. Also, the call in assay [3], in assay [5], in assay [6], in assay [8], in assay [12] and in assay [18] was inactive. The max response in assay [13] was 4.33%; in [16], -9.22% (inactive); in assay [17] it was 3.54% (inactive).
`ClCCBr`: the Potency entry in assay [1], in [2], in [19], in [4], in [7] and in [9] was “inactive” throughout. Further, the Potency entry in [20], in assay [10], in assay [11], in assay [14] and in assay [15] was “inactive” in each case. The compound was classed as inactive in assay [5], in [6], in assay [8] and in assay [18]. Also, the max response in [13] was -4.86%; in [16], -0.276% (inactive); in [17] it was -0.231% (inactive).
As to `CC(C)[C@]12CC(=O)[C@H](C)[C@H]1C2`, the Potency entry in assay [1], in assay [2], in assay [4], in assay [7], in [9] and in assay [20] was “inactive” throughout. In addition, the Potency entry in assay [10], in [11], in assay [14] and in [15] was “inactive” in each case. In addition, the outcome in [6], in assay [8], in assay [12] and in [18] was inactive. Further, the max response in assay [13] is -7.72% and -9.15%; in assay [16], 18.6% (inactive) and -3.71% (inactive); in assay [17] it was 2.33% (inactive) and 6.9% (inactive).
Turning to `CCC(Cl)[N+](=O)[O-]` (centres undefined), the Potency entry in assay [1], in [2], in [19], in assay [4], in assay [7] and in [9] was “inactive” in each case. Moreover, the Potency entry in assay [10], in assay [11], in [14] and in assay [15] was “inactive” each time. Further, the compound was classed as inactive in assay [3], in assay [5], in assay [6], in assay [12] and in assay [18]. Also, the max response is -9.88% in assay [13], -3.51% (inactive) in [16] and -0.428% (inactive) in assay [17].
In the case of `ClC(Cl)C(Cl)Cl`, the Potency result in assay [1], in assay [2], in assay [4], in assay [7], in [9] and in assay [11] was “inactive” each time. For the same compound, the Potency result in assay [14] and in assay [15] was “inactive” throughout. Besides, the outcome in assay [3], in [5], in assay [6], in assay [8], in [12] and in assay [18] was inactive. Also, the max response is -2.39% in [13], -11.3% (inactive) in assay [16] and 3.27% (inactive) in assay [17].
With `Oc1cccc(Cl)c1`, the Potency result in assay [1], in assay [2], in assay [4], in assay [7], in assay [9] and in assay [20] was “inactive” throughout. Moreover, the Potency entry in [10], in assay [11], in [14] and in assay [15] was “inactive” each time. For the same compound, the outcome in [3], in assay [5], in [6], in assay [8], in assay [12] and in assay [18] was inactive. Also, the max response in assay [13] is -0.103%; in [16] it was 0.616% (inactive); in assay [17], 1.59% (inactive).
As for `CC(C)Br`, the Potency result in assay [1], in assay [2], in [4], in assay [7], in assay [9] and in assay [20] was “inactive” each time. Also, the Potency result in [11], in assay [14] and in assay [15] was “inactive” each time. The compound was called inactive in assay [3], in [6], in assay [8], in assay [12] and in assay [18]. Further, the max response was 4.33% in assay [13], -0.407% (inactive) in assay [16] and -2.97% (inactive) in assay [17].
